Among all 2,300 compounds or so, about 1,100 (48%) were called active. So high a share suggests a set chosen from earlier hits. This is one part of the list. Measured potencies and affinities stand elsewhere. A number with no mark means an inactive call. No rule for the calls is given here.
Test: S. typhi counter-screen signal inhibition – fluorescence, 4 h, counter-screen for PhoP regulon inhibitor project, dose response (AID 2384)
Details: S. typhi GFP reporter counter-screen; series mostly up to 150 µM; inhibition: at the top concentration

Structure (SMILES) | inhibition
COC(=O)c1cc2ccsc2n1CC(=O)N(C)c1ccccc1 | 13.3%
COC(=O)c1c(-c2cccc(C)c2)csc1N | -0.42%
COc1c(Br)cc2c(C)c(C(=O)N3CCOCC3)oc2c1Br | -36.3%
Cn1c(=O)cc(SCC(=O)N2CCN(C3CCCCC3)CC2)c2ccccc21 | 9.71%
COc1ccccc1C(=O)N1CC2(C)CC1CC(C)(C)C2 (stereo not drawn) | -20.3%
NC(=O)COc1c(-c2ccco2)oc2ccccc2c1=O | -26%
O=C(NCc1ccc2c(c1)OCO2)c1ccc2c(c1)C(=O)N(Cc1cccnc1)C2=O | 4.44%
Cc1ncc(CC(=O)n2cc(C(=O)c3cc(F)ccc3O)cn2)s1 | 27.9%
CCC(C)n1c(SCC(=O)NCc2ccco2)nnc1-c1cccc(S(=O)(=O)N2CCOCC2)c1 (stereo not drawn) | 3.8%
COc1cc(C)c(Cl)cc1S(=O)(=O)n1cnc(C)c1 | 13.2%
CC1CC(C)CN(C(=O)c2ccc(NC(=O)c3ccc(=O)[nH]c3)cc2)C1 (stereo not drawn) | 20%
COc1cccc(NC(=O)N2CCCC(C(=O)Nc3ccccc3OC)C2)c1 (stereo not drawn) | -26.5%
COc1ccccc1NC(=O)CSC1CC(=O)N(c2ccc3c(c2)OCO3)C1=O (stereo not drawn) | 23.1%
CN(C)/C=N/c1ncc(C(=O)c2ccc(Cl)cc2)s1 | -34.4%
CCN(CC)CCCCCCCCOC(=O)c1cc(OC)c(OC)c(OC)c1 | -0.35%
CCn1cc(C(=O)NCCc2ccccc2)c(=O)c2cc(F)c(N3CCN(C)CC3)cc21 | 5.9%
CSc1ccc(NC(=O)C(C)N2CCN(C)CC2)cc1 (stereo not drawn) | 16.4%
O=C(CCc1nc2ccccc2s1)NC1CCOC1=O (stereo not drawn) | 1.3%
CCOc1ccc2nc(NC(=O)C3=NNC(=O)CC3)sc2c1 | 4.7%
CCCCn1cnc2cc(NCc3cccc(OC)c3O)ccc21 | 18.8%
CCOc1ccccc1NC(=O)NS(=O)(=O)c1ccc(C)cc1 | -13%
Cc1ccc(S(=O)(=O)NC(C)(C)CSc2nnc(N)s2)cc1 | -24.4%
Cc1cccc(NCN2C(=O)c3ccccc3C2=O)c1 | 6.6%

Structure (SMILES) | inhibition
CC(=O)Nc1ccc(S(=O)(=O)Nc2nc3ccccc3nc2Nc2cccc(S(N)(=O)=O)c2)cc1 | -9.28%
Cc1cc(C)c(S(=O)(=O)Nc2cccnc2)c(C)c1 | -3.5%
COc1ccc(C(=O)NNS(=O)(=O)c2ccccc2)cc1OC | 2.97%
Cc1ccc(C)c(SCC(=O)Nc2ccc(S(=O)(=O)Nc3ncccn3)cc2)c1 | -5.02%
COC(=O)NNS(=O)(=O)c1ccc(C)cc1 | 37.3%
O=C(COC(=O)CNC(=O)c1ccccc1)Nc1ccc(F)c([N+](=O)[O-])c1 | -8.3%
CCOc1ccc(C2CC(=O)NC(SCC(=O)OC)=C2C#N)cc1 (stereo not drawn) | -12.6%
COc1cc(S(=O)(=O)N2CCN(C(=O)c3ccco3)CC2)c(OC)cc1C | 7.78%
COc1ccc(-n2nnc3c(SCC(=O)N4CCCc5ccccc54)ncnc32)cc1 | -11.9%
O=C(Nc1ccccc1)c1cccnc1N1CCOCC1 | -26.5%
Cc1c(C(=O)N2CCN(Cc3ccccc3)CC2)sc2ncnc(N3CCOCC3)c12 | -6.98%
CCC(Sc1nccn1C)C(=O)Nc1nnc(C)s1 (stereo not drawn) | -18.7%
N#Cc1ccc(C2=NC(C(F)(F)F)(C(F)(F)F)c3c(n(Cc4ccco4)c(=O)[nH]c3=O)N2)cc1 | -0.36%
COCCNC(=O)Cn1cnc2c1c(=O)n(C)c(=O)n2C | 8.18%
Cc1[nH]c2ccccc2c1/C=N/Nc1nc2ccccc2[nH]1 | 11.7%
Cc1cc(C)c2c(N)c(C(=O)c3ccc(Cl)c(Cl)c3)sc2n1 | -3.82%
O=C(O)c1cccc(NC2=Nc3cccc4cccc2c34)c1 | -13.8%
COc1ccc(Cn2nnnc2C(c2cc3ccc(OC)cc3[nH]c2=O)N2CCC(C)CC2)cc1 (stereo not drawn) | -31.1%
CCCCCNC(=O)c1cn(CC)c2cc(N3CCN(C)CC3)c(F)cc2c1=O | 31.1%
O=C(CCC(=O)Nc1nnc(C2CCCCC2)s1)NCC1CCCO1 (stereo not drawn) | 21.9%
COc1ccc(OC)c(S(=O)(=O)N2CCC(C(=O)NCc3ccccc3OC)CC2)c1 | 14.1%
COC(=O)C1=C(C(=O)OC)SC(=C2C(=S)C(C)(C)N(C(=O)C3CC3)c3ccccc32)S1 | 26.6%
COc1cc(/C=N/N(C)S(=O)(=O)c2ccc(C)cc2)cc([N+](=O)[O-])c1O | 15.3%

Structure (SMILES) | inhibition
COc1cccc(/C=N/NC(=O)CNC(=O)COc2cccc(C)c2)c1O | 18%
Nc1ccc(C(O)(C(F)(F)F)C(F)(F)F)cc1 | 6.54%
Cc1nnc(SCc2cnc(-c3ccc(C(C)C)cc3)s2)n1C | 8.56%
COC(=O)c1ccc(Cn2c(O)c(N=NC(N)=S)c3ccccc32)o1 | 0.41%
CC1CCCCN1S(=O)(=O)c1ccc(S(=O)(=O)NCCc2ccncc2)cc1 (stereo not drawn) | -15.6%
NC(=O)c1ccsc1NC(=O)c1ccc2c(c1)CCCC2 | -10.9%
COc1ccc(/C=N/NC(=O)c2cccnc2)c(C(=O)O)c1OC | -21.9%
COc1cc(/C=C(/C#N)C(=O)Nc2ccccc2)c(Br)cc1OCc1ccc(C(=O)O)cc1 | 1.17%
N#C/C(=C\c1ccc(O)c(O)c1)C(=O)c1ccc(O)c(O)c1 | 3.1%
COc1ccc(OC)c(C(=O)c2ccc(C(=O)O)cc2)c1 | 21%
CC(Oc1ccc(/C=N/NC(=O)Cc2cccc3ccccc23)cc1)C(=O)O (stereo not drawn) | -15.5%
COc1ccc(/C=N/NC2=NCCCCC2)c(OC)c1 | 15.8% [at 9.38 µM]
COc1ccc2nc(C)cc(Nc3ccc(N4CCOCC4)cc3)c2c1 | 11.6%
COc1ccc(CNC(=O)C(c2cccs2)N(C(=O)c2csnn2)C2CC2)cc1 (stereo not drawn) | 4.17%
COC(=O)c1ccc(NC(=O)c2ccccc2N(C)S(=O)(=O)c2ccccc2)cc1 | -15.2%
Cc1ccc(N/N=C/c2ccncc2)cc1 | 5.95%
Cc1ccc(-c2ccccc2NC(=O)CS(=O)CC(=O)Nc2ccc(C)c(Cl)c2)o1 (stereo not drawn) | -36.7%
COc1ccc(-n2c3c(cc(C(=O)Nc4cccc(C)n4)c2=O)C(=O)CC(C)(C)C3)cc1 | 8.91%
CNc1nc(SC)n(C)c(=O)c1N=O | 28.2%
O=C(CCCCCn1c(=S)[nH]c2ccc(N3CCOCC3)cc2c1=O)NC1CCN(Cc2ccccc2)CC1 | 4.3%
Cc1ccc(NC(=S)Nc2ccc(S(=O)(=O)Nc3ncccn3)cc2)cc1Cl | -48.7%
CCOC(=O)c1cc(-c2ccc(F)cc2)n(CCC(=O)NC2CCN(Cc3ccccc3)CC2)c1C | 16.4%
